Values without a mark were called inactive. The source made the active and inactive calls. Rule as the data show it, unless noted: active = inhibition above about 33%; inactive = the rest.

The target of assay [1] is Nuclear receptor coactivator 3 (Homo sapiens) (UniProt Q9Y6Q9). As to the kind of experiment: SRC3 coactivator transcriptional activity inhibitors, confirmation, cell-based, luminescence, quadruplicate (AID 588792;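 active = mean inhibition over 43.08%, the solvent-only control mean plus 3 SD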;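 also: 0% = DMSO treated cells and 100% = gossypol at 36 µM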). The following applies: HEK293 GAL4-SRC3 luciferase reporter, at 3.6 µM, active compounds read high. In general terms: A reporter such as luciferase makes a cellular process visible.

Assay [2] concerns transactivating tegument protein VP16 (Human herpesvirus 1), Gal4-VP16 luciferase reporter. The assay is described as follows: VP16 transactivation inhibitors, counter-screen for SRC3 inhibitor project, cell-based, luminescence, high throughput (AID 588794; in the data active = inhibition above about 30%). The conditions noted are these: mammalian cells, VP16-driven luciferase reporter luminescence; at 3.6 µM; active compounds read high. In general terms: A counterscreen serves to expose hits that act by an unwanted route or on another target.

For assay [3], the target named is Nuclear receptor coactivator 1 (Homo sapiens) (UniProt Q15788). As to the kind of experiment: SRC1 coactivator transcriptional activity inhibitors, confirmation, cell-based, luminescence, quadruplicate (AID 588820;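 active = mean inhibition above 46.68%, the untreated control wells mean plus 3 SD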;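 also: 0% = DMSO wells and 100% = gossypol 36 µM treated wells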). The following applies: HEK293 GAL4-SRC1 luciferase reporter, at 3.6 µM, active compounds read high.
Assay [4] can be described thus: VP16 transactivation inhibitors, counter-screen for SRC1 inhibitor project, cell-based, luminescence, high throughput (AID 588824; in the data active = inhibition above about 25%). The conditions noted are these: cell-based VP16 transactivation luciferase luminescence; at 3.6 µM; active compounds read high.
Assay [5] can be described thus: StAR promoter reporter inhibitors, counter-screen for LRH-1 inverse agonist project, cell-based, luminescence, high throughput (AID 651611; in the data active = inhibition above about 28%). The conditions noted are these: StAR promoter luciferase reporter counterscreen, at 3.6 µM, active compounds read high.
For assay [6], the target named is Nuclear receptor subfamily 5 group A member 2 (Homo sapiens) (UniProt O00482). As to the kind of experiment: LRH-1 (NR5A2) inverse agonists, retest, confirmation, cell-based, luminescence (AID 651613; in the data active = inhibition above about 42%;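 also: HEK293T cells co-transfected with LRH-1 and StAR promoter luciferase reporter; 0% = vehicle wells and 100% = parental cells lacking receptor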). The conditions noted are these: cell-based LRH-1 luciferase reporter, inverse agonism; at 3.6 µM; active compounds read high.
In assay [7] the target is Steroidogenic factor 1 (Homo sapiens) (UniProt Q13285). As to the kind of experiment: SF1 (NR5A1) inverse agonists, counter-screen for LRH-1 inverse agonist project, cell-based, luminescence, high throughput (AID 651614; in the data active = inhibition above about 44%;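 also: cells cotransfected with StAR promoter reporter and SF1 expression vector; 0% = vehicle on cells with receptor and 100% = vehicle on cells lacking receptor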). The conditions noted are these: cell-based SF1 luciferase reporter, at 3.6 µM, active compounds read high.
Assay [8] in a line: VP16 transactivation reporter inhibitors, counter-screen for LRH-1 inverse agonist project, cell-based, luminescence, high throughput (AID 651615). The conditions noted are these: Gal4-VP16 luciferase reporter cells, at 3.6 µM, active compounds read high.
Assay [9] has as its system transactivating tegument protein VP16 (Human herpesvirus 1). As to the kind of experiment: VP16 transactivation reporter inhibitors, counter-screen for SRC2 inhibitor project, cell-based, luminescence, single concentration (AID 652007; in the data active = inhibition above about 36%). The following applies: cell-based VP16 transactivation luciferase reporter, at 8.9 µM, active compounds read high.
In assay [10] the target is Nuclear receptor coactivator 2 (Homo sapiens) (UniProt Q15596). The assay is described as follows: SRC2 coactivator transcriptional activity inhibitors, confirmation, cell-based, luminescence, HEK293, triplicate (AID 652008;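 active = mean inhibition above 46.5%, the solvent-only control mean plus 3 SD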;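 also: 0% = DMSO-treated cells and 100% = Gossypol at 36 µM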). The conditions noted are these: HEK293 GAL4-SRC2 luciferase reporter, at 8.9 µM, active compounds read high.

Steroidogenic factor 1 (Homo sapiens), sequence (Q13285 whole entry, looked up, the tested form may be a part): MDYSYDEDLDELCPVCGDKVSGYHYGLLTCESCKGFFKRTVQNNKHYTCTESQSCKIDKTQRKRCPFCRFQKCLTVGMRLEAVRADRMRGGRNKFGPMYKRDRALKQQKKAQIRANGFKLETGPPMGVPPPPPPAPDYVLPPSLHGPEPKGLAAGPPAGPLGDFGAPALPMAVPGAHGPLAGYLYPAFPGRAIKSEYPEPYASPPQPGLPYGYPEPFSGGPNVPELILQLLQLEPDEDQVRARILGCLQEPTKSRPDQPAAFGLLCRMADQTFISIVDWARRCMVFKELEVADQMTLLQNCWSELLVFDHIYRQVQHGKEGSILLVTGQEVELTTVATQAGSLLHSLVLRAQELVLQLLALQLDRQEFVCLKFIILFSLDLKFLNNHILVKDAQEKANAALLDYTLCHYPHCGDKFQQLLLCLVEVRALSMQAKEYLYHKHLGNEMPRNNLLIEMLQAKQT
Nuclear receptor coactivator 3 (Homo sapiens), sequence (Q9Y6Q9 whole entry, looked up, the tested form may be a part): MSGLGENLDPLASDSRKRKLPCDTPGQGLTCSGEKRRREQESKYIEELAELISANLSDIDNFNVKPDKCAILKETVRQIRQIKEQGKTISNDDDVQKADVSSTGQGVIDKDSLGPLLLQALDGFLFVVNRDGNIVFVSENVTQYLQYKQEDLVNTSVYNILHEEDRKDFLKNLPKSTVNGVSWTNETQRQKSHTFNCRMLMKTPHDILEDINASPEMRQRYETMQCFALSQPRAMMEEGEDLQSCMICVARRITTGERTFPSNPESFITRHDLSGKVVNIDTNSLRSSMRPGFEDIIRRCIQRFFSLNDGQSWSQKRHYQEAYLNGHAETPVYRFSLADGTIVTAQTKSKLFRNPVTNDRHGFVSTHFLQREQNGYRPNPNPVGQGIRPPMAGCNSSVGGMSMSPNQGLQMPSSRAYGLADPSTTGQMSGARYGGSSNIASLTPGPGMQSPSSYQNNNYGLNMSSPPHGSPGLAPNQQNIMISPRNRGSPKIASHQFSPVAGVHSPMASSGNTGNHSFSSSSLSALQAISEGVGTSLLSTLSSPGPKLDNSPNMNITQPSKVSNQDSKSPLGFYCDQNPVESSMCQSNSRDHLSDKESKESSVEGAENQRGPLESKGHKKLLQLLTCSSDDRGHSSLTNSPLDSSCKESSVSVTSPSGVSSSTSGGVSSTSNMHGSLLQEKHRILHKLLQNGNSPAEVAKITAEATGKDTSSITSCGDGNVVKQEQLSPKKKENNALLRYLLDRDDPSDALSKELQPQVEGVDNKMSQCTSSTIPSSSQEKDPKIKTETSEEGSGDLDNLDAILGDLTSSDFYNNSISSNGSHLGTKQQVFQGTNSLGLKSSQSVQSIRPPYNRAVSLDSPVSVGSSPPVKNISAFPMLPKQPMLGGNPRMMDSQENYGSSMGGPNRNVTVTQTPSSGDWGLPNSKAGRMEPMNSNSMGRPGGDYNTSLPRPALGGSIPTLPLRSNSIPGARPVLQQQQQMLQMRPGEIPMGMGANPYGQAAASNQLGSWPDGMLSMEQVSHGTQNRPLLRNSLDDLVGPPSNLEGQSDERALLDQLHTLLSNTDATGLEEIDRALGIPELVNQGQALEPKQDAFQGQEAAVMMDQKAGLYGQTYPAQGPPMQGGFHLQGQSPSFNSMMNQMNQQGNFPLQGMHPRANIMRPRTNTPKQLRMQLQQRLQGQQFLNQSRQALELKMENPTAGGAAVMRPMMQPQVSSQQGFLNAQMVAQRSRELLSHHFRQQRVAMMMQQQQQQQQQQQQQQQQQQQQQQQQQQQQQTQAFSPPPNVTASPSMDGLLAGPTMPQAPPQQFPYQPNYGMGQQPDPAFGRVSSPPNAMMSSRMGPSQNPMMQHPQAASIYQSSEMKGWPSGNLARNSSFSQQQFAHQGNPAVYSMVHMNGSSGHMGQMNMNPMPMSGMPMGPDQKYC
Nuclear receptor subfamily 5 group A member 2 (Homo sapiens), sequence (O00482 whole entry, looked up): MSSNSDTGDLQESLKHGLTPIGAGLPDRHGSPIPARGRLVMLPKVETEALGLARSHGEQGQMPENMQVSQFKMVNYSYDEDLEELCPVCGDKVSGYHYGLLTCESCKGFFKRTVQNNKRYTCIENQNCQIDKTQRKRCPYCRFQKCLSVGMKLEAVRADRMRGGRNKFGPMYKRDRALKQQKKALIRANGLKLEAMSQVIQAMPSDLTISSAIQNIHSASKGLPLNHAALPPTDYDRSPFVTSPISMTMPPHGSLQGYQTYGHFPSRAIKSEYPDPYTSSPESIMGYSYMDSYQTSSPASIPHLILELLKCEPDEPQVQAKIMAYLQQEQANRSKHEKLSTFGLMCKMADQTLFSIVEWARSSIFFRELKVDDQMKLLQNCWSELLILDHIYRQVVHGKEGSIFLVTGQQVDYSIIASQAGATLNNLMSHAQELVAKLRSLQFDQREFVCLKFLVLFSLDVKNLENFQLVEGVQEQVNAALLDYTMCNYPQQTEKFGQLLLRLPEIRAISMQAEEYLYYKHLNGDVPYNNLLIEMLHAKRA
Nuclear receptor coactivator 1 (Homo sapiens), sequence (Q15788 whole entry, looked up, the tested form may be a part): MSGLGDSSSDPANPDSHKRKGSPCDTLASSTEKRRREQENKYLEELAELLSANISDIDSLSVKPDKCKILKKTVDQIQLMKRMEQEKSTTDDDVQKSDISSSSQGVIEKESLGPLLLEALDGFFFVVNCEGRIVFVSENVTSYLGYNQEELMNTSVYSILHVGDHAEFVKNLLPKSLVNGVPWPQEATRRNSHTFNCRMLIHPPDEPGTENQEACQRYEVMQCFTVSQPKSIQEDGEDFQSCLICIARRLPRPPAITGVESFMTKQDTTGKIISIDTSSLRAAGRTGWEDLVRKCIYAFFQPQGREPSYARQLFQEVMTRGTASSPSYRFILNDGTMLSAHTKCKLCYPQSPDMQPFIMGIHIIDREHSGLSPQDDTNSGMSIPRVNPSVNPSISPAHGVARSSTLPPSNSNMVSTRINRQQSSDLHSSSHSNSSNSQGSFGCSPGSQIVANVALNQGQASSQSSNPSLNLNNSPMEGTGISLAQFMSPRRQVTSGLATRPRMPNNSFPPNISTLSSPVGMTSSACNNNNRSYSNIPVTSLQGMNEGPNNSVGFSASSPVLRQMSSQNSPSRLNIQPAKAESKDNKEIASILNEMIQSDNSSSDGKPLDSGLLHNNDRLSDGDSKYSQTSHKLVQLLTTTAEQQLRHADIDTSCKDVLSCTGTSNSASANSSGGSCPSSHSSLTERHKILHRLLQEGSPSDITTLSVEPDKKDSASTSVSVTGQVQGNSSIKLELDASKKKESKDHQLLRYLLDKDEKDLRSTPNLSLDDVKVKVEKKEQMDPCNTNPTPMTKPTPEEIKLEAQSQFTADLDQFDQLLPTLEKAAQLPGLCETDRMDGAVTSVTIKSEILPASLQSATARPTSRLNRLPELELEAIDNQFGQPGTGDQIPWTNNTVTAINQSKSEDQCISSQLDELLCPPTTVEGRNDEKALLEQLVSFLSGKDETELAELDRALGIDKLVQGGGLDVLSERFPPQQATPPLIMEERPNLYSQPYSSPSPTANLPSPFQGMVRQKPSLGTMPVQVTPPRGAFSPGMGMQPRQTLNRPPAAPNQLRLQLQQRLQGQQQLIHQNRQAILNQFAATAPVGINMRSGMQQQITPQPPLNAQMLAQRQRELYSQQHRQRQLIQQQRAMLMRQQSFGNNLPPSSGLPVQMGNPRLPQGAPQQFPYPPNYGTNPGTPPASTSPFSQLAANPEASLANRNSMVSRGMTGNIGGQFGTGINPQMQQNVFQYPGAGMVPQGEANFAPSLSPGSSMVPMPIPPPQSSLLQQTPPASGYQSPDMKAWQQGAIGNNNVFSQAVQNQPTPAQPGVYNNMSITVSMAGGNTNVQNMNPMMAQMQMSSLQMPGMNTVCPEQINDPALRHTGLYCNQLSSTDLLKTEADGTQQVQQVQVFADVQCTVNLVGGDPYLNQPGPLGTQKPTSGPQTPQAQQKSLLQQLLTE

Usually inhibition stands for the relative decrease from the control value, in per cent. Turning to `CC[C@@]1(O)C(=O)OCc2c1cc1n(c2=O)Cc2cc3c(N)cccc3nc2-1`, the inhibition in [1] is 91.8% (active); in assay [2] it was 77.3% (active); in [3], 58.2% (active); in [4], 74.7% (active); in assay [5], 84.6% (active); in [6] it was 104% (active). Besides, the inhibition in assay [7] is 92% (active); in [8], 77.2% (active); in assay [9], 30.5%; in [10], 51.9% (active).

For the compound `CC(C)(C)c1ccc(C(=O)O/N=C(\N)c2ccccc2)cc1`, the inhibition in assay [1] was 74.5% (active); in [2] it was 73.6% (active); in assay [3] it was 61.1% (active); in assay [4] it was 58.3% (active); in assay [5], 61.9% (active); in [6], 55% (active). Moreover, the inhibition in assay [7] was 64.8% (active); in assay [8], 51.1% (active); in assay [9] it was 76.9% (active); in assay [10], 87.7% (active).

On to `c1csc(CNc2ccc3c(c2)OCCO3)c1`, for which the inhibition in [1] was 23.3%; in assay [2], -33.9%; in [3], -25.5%; in assay [4], -34.9%; in assay [5] it was -19.7%; in assay [6] it was -77.1%. The inhibition in [7] is -20.9%; in assay [8], -49.8%; in assay [9], 60.7% (active); in [10], 47.1% (active).

With `COc1cccc(N2CCN(c3ncnc4c3cnn4-c3ccc(C)cc3C)CC2)c1`, the inhibition in assay [1] was 88.3% (active); in [2], 81.1% (active); in assay [3], 54.6% (active); in assay [4] it was 86.2% (active); in assay [5] it was 83.2% (active); in [6] it was 97.4% (active). Moreover, the inhibition is 89.8% (active) in [7], 90.2% (active) in [8], 81.1% (active) in assay [9] and 72.1% (active) in [10].

With `Cc1[nH]c2ccccc2c(=O)c1C(=O)/C=C/c1ccccc1`, the inhibition is 76.1% (active) in [1]; 58% (active) in [2]; 73.7% (active) in assay [3]; 59.6% (active) in [4]; 76.2% (active) in assay [5]; 90.2% (active) in assay [6]. For the same compound, the inhibition in assay [7] was 82.9% (active); in assay [8] it was 77.8% (active); in assay [9] it was 39% (active); in assay [10], 72.7% (active).

Turning to `O=C(CCCN1C(=O)/C(=C/c2ccccc2Cl)SC1=S)NNC(=O)c1ccccc1Cl`, the inhibition is 58% (active) in assay [1]; 31.3% (active) in assay [2]; 40% in [3]; 40.9% (active) in assay [4]; 54.6% (active) in [5]; 55.1% (active) in [6]. The inhibition in assay [7] is 46.8% (active); in assay [8], 45% (active); in [9], 80.7% (active); in assay [10] it was 87.5% (active).

For the compound `Cc1cc(C2=NNC(=NC3CC3)SC2)c(C)n1-c1ccccc1F`, the inhibition in assay [1] was 84.8% (active); in [2] it was 88.3% (active); in assay [3] it was 78.7% (active); in assay [4] it was 80.7% (active); in [5], 92% (active); in assay [6], 79.6% (active). Further, the inhibition in assay [7] was 91.1% (active); in assay [8], 79.1% (active); in assay [9], 93.6% (active); in assay [10], 97% (active).

`CC(=O)OC[C@]12CC[C@H]3[C@@](C)(CC[C@H]4C(C)(C)CCC[C@]34C)[C@@H]1CC(C1=CC(=O)OC1O)O2` (stereo not given in full): the inhibition in assay [1] was 93.2% (active); in [2], 90% (active); in assay [3], -93.3%; in assay [4], 90.8% (active); in [5], 92.7% (active); in [6], 110% (active). Moreover, the inhibition in assay [7] was 97.1% (active); in assay [8], 95% (active); in assay [9], 96% (active); in assay [10], 93.4% (active).

Regarding `O=C(NCc1cccnc1)/C(=C/c1ccc(-c2ccc(Cl)cc2)o1)S(=O)(=O)c1ccccc1`, the inhibition in assay [1] is 76.5% (active); in assay [2] it was 62.8% (active); in [3], 48.1% (active); in assay [4], 47% (active); in assay [5], 47.5% (active); in [6], 79.5% (active). Moreover, the inhibition in assay [7] was 78.1% (active); in assay [8] it was 77.2% (active); in assay [9], 70.2% (active); in [10], 50.4% (active).

`O=c1ccc2ccccc2c2ccccc12`: the inhibition is 73.2% (active) in [1]; 70.8% (active) in assay [2]; 58.7% (active) in [3]; 70% (active) in [4]; 76.7% (active) in assay [5]; 93.6% (active) in assay [6]. Besides, the inhibition is 90.3% (active) in assay [7], 88.1% (active) in [8], 68.3% (active) in [9] and 84.5% (active) in assay [10].

`O=C(NCCc1ccccc1F)c1ccc2c(c1)OCCO2`: the inhibition in [1] was 67.2% (active); in assay [2] it was 57.6% (active); in assay [3], -11.5%; in assay [4] it was 54.6% (active); in assay [5] it was 65.5% (active); in assay [6], 55.3% (active). Further, the inhibition is 72.4% (active) in assay [7], 60.5% (active) in assay [8], 74.1% (active) in [9] and 89.9% (active) in assay [10].

On to `COC(=O)c1cn(NC(=O)c2cc([N+](=O)[O-])ccc2F)c(=O)c2ccccc12`, for which the inhibition is 83.8% (active) in assay [1]; 83.6% (active) in assay [2]; 51.1% (active) in assay [3]; 81% (active) in assay [4]; 89% (active) in [5]; 102% (active) in [6]. The inhibition in assay [7] is 92.9% (active); in assay [8], 84.3% (active); in [9] it was 27.7%; in assay [10], 64.7% (active).

As to `COc1ccc(C[C@H](N)C(=O)N[C@H]2[C@@H](O)[C@H](n3cnc4c(N(C)C)ncnc43)O[C@@H]2CO)cc1`, the inhibition in assay [1] was 97% (active); in assay [2], 94.2% (active); in assay [3], 89.3% (active); in assay [4], 91.8% (active); in assay [5], 97% (active); in assay [6], 111% (active). For the same compound, the inhibition in [7] is 99.4% (active); in [8] it was 99.4% (active); in assay [9] it was 91% (active); in assay [10], 92.4% (active).

Turning to `O=c1c2ccccc2oc2cc(C#CC3(O)CCCCC3)ccc12`, the inhibition in assay [1] was 32.4%; in [2], 33.5% (active); in [3] it was -2.8%; in assay [4], -14.8%; in [5], -28.9%; in assay [6], -129%. In addition, the inhibition in assay [7] is -33.5%; in assay [8] it was -40.4%; in assay [9], -4.85%; in [10], 48.9% (active).

Regarding `Cc1nc2c(-c3ccc(F)cc3)cnn2c(N)c1-c1ccccc1`, the inhibition is 55.5% (active) in assay [1]; 38.8% (active) in [2]; 29.6% in [3]; 7.29% in [4]; 6.33% in assay [5]; -102% in assay [6]. Also, the inhibition is -17.6% in assay [7], -0.77% in [8], 74.5% (active) in assay [9] and 79.6% (active) in assay [10].

The values are drawn from PubChem BioAssay.
